Compound activity (PubChem BioAssay)
Only some compounds are listed: those with a hit (about 6.7% of all), similar ones and a draw of the others.
T cruzi growth-1: T. cruzi intracellular proliferation inhibitors, primary screen, cell-based, beta-gal Tulahuen parasites, NIH3T3 host, luminescence | 77,000 compounds, 5.9% hits | T. cruzi beta-gal in NIH3T3, GalScreen luminescence, 90 h | inhibition, % at 8.34 µM | AID 624255, 2012;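 active means mean inhibition above about 93%, with at least 55% of replicates each passing it, limit read from the data, passing the limit was not always enough; inconclusive means only one of those two conditions holds; inactive means neither condition holds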
C diff growth: C. difficile growth inhibitors, primary screen, HTS; growth activity, negative = inhibition, % at 16 µg/mL (by protocol); Clostridium difficile clinical isolate growth, OD600, 24 h; active compounds read low; 86,000 compounds, 0.25% hits;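 active means mean growth activity at or below -80% and every replicate also at or below -80%; inconclusive means mean at or below -80% but some replicate above -80%; inactive means mean growth activity above -80%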
Pf Dd2 inh: P. falciparum Dd2 growth inhibitors, primary screen, SYBR Green fluorescence, single dose replicates. 94,000 compounds, 2.3% hits. AID 1159554, 2015. activity change, % at 10 µM. 72 h; active compounds read low; in the data active means activity change below about -80%; inconclusive means no clear call, values can overlap the other calls
T cruzi growth-2: T. cruzi intracellular proliferation inhibitors, confirmation, cell-based, NIH3T3 host, beta-gal parasite, luminescence, cherry-pick; shares compounds with T cruzi growth-1; T. cruzi beta-gal in NIH3T3, GalScreen luminescence, 90 h; inhibition, % at 8.35 µM; 5,600 compounds, 72% hits; AID 651739, 2012;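 active means mean replicate inhibition above about 95% and at least 55% of replicates individually reaching it, limit read from the data; inconclusive means only one of the two criteria is met; inactive means neither criterion is met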
T cruzi growth-3: inhibitors of intracellular T. cruzi replication, confirmation, NIH3T3 host cells, beta-gal parasites, cherry-pick, set 2; T. cruzi beta-gal in NIH3T3, GalScreen luminescence, 90 h; 5,600 compounds, 21% hits; shares compounds with T cruzi growth-1; AID 651740, 2012; inhibition, % at 2.09 µM;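 active means mean inhibition above about 95%, with at least 55% of replicates also reaching it, limit read from the data; inconclusive means meets just one of the two conditions; inactive means meets neither condition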
NIH3T3 tox: cytotoxicity in mouse NIH/3T3 fibroblasts, confirmation, cytotoxicity control for T. cruzi proliferation inhibitor project, cell-based, cherry-pick, single point; shares compounds with T cruzi growth-1; NIH/3T3 viability, CellTiter-Glo ATP luminescence, 90 h; cytotoxicity (signal decrease), % at 8.35 µM; 5,600 compounds, 14% hits;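 active means mean signal decrease across replicates above about 35% based on untreated-well scatter, with enough replicates individually passing, limit read from the data; inconclusive means no rule stated though some were filed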
NIH3T3 tox 2: NIH/3T3 fibroblast cytotoxicity, confirmation, cytotoxicity control, cell-based, cherry-pick, single point, set 2; shares compounds with T cruzi growth-1; NIH/3T3 viability, CellTiter-Glo ATP luminescence, 90 h; inhibition, % at 24.9 µM; 5,600 compounds, 56% hits;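 active means mean loss of cell viability signal at or above a set limit, and enough replicates individually reaching it; inconclusive means meets only the mean limit or only the replicate share; inactive means meets neither condition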
Each line names hits and unclear results; the compound was inactive in the other large screens (follow-up assays come after a bar, where shown).

N#C[C@H]1[C@@H](c2ccc(C#CC3(O)CCCC3)cc2)[C@@H](CO)N1C(=O)C1CCCCC1	none
COCC#Cc1ccc2c(c1)O[C@@H](CN(C)C(=O)Nc1ccc(OC)cc1)[C@H](C)CN([C@@H](C)CO)S2(=O)=O	none
CN(C)C(=O)c1cccc(-c2ccc([C@H]3[C@@H](CO)N4CCCCN(C(=O)C5CCCC5)C[C@@H]34)cc2)c1	T cruzi growth-1 102 | T cruzi growth-2 103 | T cruzi growth-3 98 | NIH3T3 tox inactive | NIH3T3 tox 2 inactive
C[C@H]1CN([C@@H](C)CO)C(=O)c2cc(-c3ccncc3)cnc2O[C@H]1CN(C)C(=O)C1CCC1	none (no result: C diff growth)
O=C(C[C@@H]1CC[C@H](NC(=O)C2CC2)[C@H](CO)O1)Nc1nccs1	none (no result: T cruzi growth-1)
Cc1cc(C(=O)Nc2cccc3c2O[C@H](CN(C)C)[C@H](C)CN([C@@H](C)CO)C3=O)n(C)n1	T cruzi growth-1 inconclusive | T cruzi growth-2 inactive | T cruzi growth-3 inactive | NIH3T3 tox inactive | NIH3T3 tox 2 inactive
C[C@H](CO)N1C[C@H](C)[C@H](CN(C)Cc2ccncc2)Oc2cc(Br)ccc2S1(=O)=O	none
CO[C@H]1CN(C)C(=O)c2cc(C#N)ccc2OC[C@H]2O[C@H](CC[C@H]2OC)CCN(C)C(=O)[C@@H]1C	none (no result: C diff growth)
CC(C)NC(=O)Nc1cccc2c1O[C@H](CN(C)Cc1ccc(Oc3ccccc3)cc1)[C@H](C)CN([C@@H](C)CO)C2=O	none
COc1ccc(CN(C)C[C@@H]2OCCCC[C@H](C)Oc3ccc(NC(=O)Nc4ccc5c(c4)OCO5)cc3C(=O)N([C@H](C)CO)C[C@H]2C)cc1	none (no result: C diff growth)
CC(C)C#Cc1ccc2c(c1)O[C@@H](CN(C)C(=O)c1ccncc1)[C@@H](C)CN([C@@H](C)CO)S2(=O)=O	T cruzi growth-1 102.0 | T cruzi growth-2 99.6 | T cruzi growth-3 inconclusive | NIH3T3 tox inactive | NIH3T3 tox 2 45.0
COc1ccc(NC(=O)Nc2ccc3c(c2)C(=O)N([C@H](C)CO)C[C@@H](C)[C@@H](CN(C)Cc2ccc(C(F)(F)F)cc2)OCCCC[C@H](C)O3)cc1	T cruzi growth-1 100 | T cruzi growth-2 inactive | T cruzi growth-3 108 | NIH3T3 tox inactive | NIH3T3 tox 2 inactive
Cc1ccc(S(=O)(=O)N(C)C[C@H]2Oc3cc(-c4cccc(F)c4)ccc3S(=O)(=O)N([C@@H](C)CO)C[C@H]2C)cc1	T cruzi growth-1 119 | T cruzi growth-2 103 | T cruzi growth-3 inconclusive | NIH3T3 tox inactive | NIH3T3 tox 2 49
COc1ccc(-c2ccc([C@H]3[C@@H](CO)N4CCCCN(C(=O)c5ccc(F)cc5)C[C@H]34)cc2)cc1	none
COc1ccc(CN(C)C[C@@H]2OCCCC[C@@H](C)Oc3ccc(NS(=O)(=O)c4c(C)noc4C)cc3C(=O)N([C@@H](C)CO)C[C@H]2C)cc1	none
CN1c2ccc(-c3cccc(C#N)c3)cc2[C@@H]2[C@@H](CCN2S(=O)(=O)c2ccccc2F)[C@H]1CO	none
COc1ccc(S(=O)(=O)N(C)C[C@H]2Oc3cc(C#CC4CC4)ccc3S(=O)(=O)N([C@@H](C)CO)C[C@H]2C)cc1	T cruzi growth-1 110 | T cruzi growth-2 109 | T cruzi growth-3 inconclusive | NIH3T3 tox inactive | NIH3T3 tox 2 57
CO[C@H]1CC[C@@H]2CCOc3ccc(C#N)cc3C(=O)N(C)C[C@H](C)C(=O)N(C)C[C@@H]1O2	none (no result: Pf Dd2 inh)
O=C(C[C@H]1C=C[C@H](NC(=O)c2ccccc2)[C@H](CO)O1)Nc1ccc(-c2ccccc2)cc1	none
CCC(=O)N1CC(=O)N2[C@H](CO)[C@H](c3ccc(C#Cc4cccc(F)c4)cc3)[C@@H]2C1	none (no result: T cruzi growth-1)
OC[C@H]1[C@@H](c2ccc(C3=CCCC3)cc2)[C@@H]2CN(CCC(F)(F)F)CCCCN12	none
C[C@@H]1CN([C@@H](C)CO)C(=O)Cc2cc(NC(=O)C3CC3)ccc2O[C@H]1CN(C)S(=O)(=O)c1ccc(Cl)cc1	none
C[C@@H]1CCCCO[C@@H](CN(C)Cc2ccc3c(c2)OCO3)[C@@H](C)CN([C@H](C)CO)C(=O)c2cc(NC(=O)Nc3ccc(F)cc3)ccc2O1	T cruzi growth-1 97 | T cruzi growth-2 114 | T cruzi growth-3 inactive | NIH3T3 tox inactive | NIH3T3 tox 2 inactive
C[C@@H]1CN([C@@H](C)CO)C(=O)c2cc(NC(=O)Nc3cccc4ccccc34)ccc2O[C@@H](C)CCCCO[C@H]1CN(C)C(=O)C1CCCCC1	none
C/C=C/c1ccc2c(c1)O[C@H](CN(C)C(=O)Nc1ccc(F)cc1)[C@@H](C)CN([C@H](C)CO)S2(=O)=O	none
O=C(CC1CC1)N[C@H]1CC[C@@H](CCNS(=O)(=O)c2ccc(F)cc2)O[C@@H]1CO	none
C[C@H](CO)N1C[C@H](C)[C@@H](CN(C)C(=O)Nc2ccc(C(F)(F)F)cc2)Oc2ncc(C3=CCCC3)cc2C1=O	T cruzi growth-1 102 | T cruzi growth-2 103 | T cruzi growth-3 inactive | NIH3T3 tox inactive | NIH3T3 tox 2 74
CCCN(C)C[C@@H]1Oc2cc(-c3cccc(F)c3)ccc2S(=O)(=O)N([C@@H](C)CO)C[C@@H]1C	none (no result: T cruzi growth-1)
NCC[C@@H]1CC[C@H](NC(=O)NC2CCCCC2)[C@H](CO)O1	none (no result: T cruzi growth-1)
N#C[C@H]1[C@@H](c2ccc(C#Cc3cccc(F)c3)cc2)[C@@H](CO)N1C(=O)C1CC1	none
COc1ccc2c3c(n(C)c2c1)[C@@H](CO)N(C(=O)Nc1ccc(F)cc1)CC31CN(Cc2cccc(F)c2)C1	none (no result: T cruzi growth-1, C diff growth)
Cc1ccc(S(=O)(=O)N(C)C[C@@H]2OCCCC[C@H](C)Oc3ccc(NC(=O)Nc4ccc(F)cc4)cc3C(=O)N([C@H](C)CO)C[C@@H]2C)cc1	T cruzi growth-1 109.0 (no result: C diff growth) | T cruzi growth-2 96.7 | T cruzi growth-3 106.6 | NIH3T3 tox inactive | NIH3T3 tox 2 41.4
COc1ccccc1S(=O)(=O)N(C)C[C@H]1Oc2cc(/C=C/c3ccccc3)ccc2S(=O)(=O)N([C@@H](C)CO)C[C@H]1C	T cruzi growth-1 129.2 | T cruzi growth-2 101.2 | T cruzi growth-3 inconclusive | NIH3T3 tox 39.7 | NIH3T3 tox 2 33.7
CCCC#Cc1ccc2c(c1)O[C@@H](CN(C)C(=O)c1ccncc1)[C@H](C)CN([C@H](C)CO)S2(=O)=O	none
